# Compounds with a hit are over-represented: about 3.3% of the library has one in this group of screens.
# SARS PLpro yeast = qHTS of Yeast-based Assay for SARS-CoV PLP | Potency, µM (highest dose often 32.9 µM), usual class: activators | S. cerevisiae expressing SARS-CoV PLpro, growth rescue | AID 485353, 2010 | 330,000 compounds, 0.19% hits; calls by dose curve; also: nearly all actives have a fitted effect of over 55% in size
# AmpC no deterg = qHTS Inhibitors of AmpC Beta-Lactamase (assay without detergent); Potency, µM (series often up to 57.1 µM), hits mostly inhibitors; 330,000 compounds, 0.52% hits; AmpC nitrocefin hydrolysis, absorbance 480 nm, 0.0001% Triton; also: nearly all actives have a fitted effect of over 20% in size
# Target sequence (P00811 whole entry, looked up): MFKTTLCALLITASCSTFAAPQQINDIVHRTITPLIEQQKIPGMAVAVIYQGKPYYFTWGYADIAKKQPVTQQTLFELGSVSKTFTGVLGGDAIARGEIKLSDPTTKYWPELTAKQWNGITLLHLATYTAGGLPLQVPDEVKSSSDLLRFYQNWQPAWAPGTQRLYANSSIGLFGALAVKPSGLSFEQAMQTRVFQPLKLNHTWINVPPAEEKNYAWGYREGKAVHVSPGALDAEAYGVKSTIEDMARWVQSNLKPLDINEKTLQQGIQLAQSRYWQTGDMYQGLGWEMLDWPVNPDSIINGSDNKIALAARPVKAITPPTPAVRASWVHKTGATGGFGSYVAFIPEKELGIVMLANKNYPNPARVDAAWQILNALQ
#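 20 mM phosphate pH 7.0 + 0.01% (detergent screen) or 0.0001% Triton X-100; 5.3 nM AmpC reagent; cpd preinc 15 min RT; nitrocefin (800 uM stock) to start; A480 q20 s × 4 min; Activity was normalised to no-enzyme and no-compound control wells.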
# TbPYK inhibitor = qHTS of Trypanosoma Brucei Inhibitors; TbPYK enzyme, Kinase-Glo Plus ATP luminescence, 45 min; Potency, µM (top dose mostly 76.8 µM), hits mostly inhibitors; 410,000 compounds, 0.12% hits; AID 624173, 2012; also: nearly all actives have a fitted effect of over 50% in size
#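 Luminescence from Kinase-Glo Plus, added after a 45-minute room-temperature reaction, served as the end-point read-out. The enzyme and substrate were preincubated with compound before ADP (130 uM final) initiated turnover. Concentration-effect curves came from normalized qHTS data.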
# AmpC inh detg = qHTS Inhibitors of AmpC Beta-Lactamase (assay with detergent) | P00811 | Potency, µM (doses to about 114 µM), actives largely listed as inhibitors | AmpC hydrolysis of nitrocefin, absorbance 480 nm, 0.01% Triton | 370,000 compounds, 0.041% hits; also: nearly all actives have a fitted effect of over 25% in size
#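 AmpC (5.3 nM in the dispensed reagent) in 20 mM phosphate pH 7.0 with 0.01% (detergent screen) or 0.0001% Triton X-100 was preincubated with compounds for 15 min at room temperature. Nitrocefin was then added from an 800 uM solution, and hydrolysis was followed at 480 nm.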
# RE007 growth inh = qHTS Assay for Inhibitors of the HIV-1 protein Vpr. S. pombe RE007 Vpr strain, BacTiter-Glo ATP luminescence, 24 h. Potency, µM (series often up to 92.2 µM), most hits filed as inhibitors. 360,000 compounds, 0.21% hits; active = well fitted falling curve with a large enough effect; inconclusive = small, poorly fitted or top-dose-only effect; inactive = no such curve, though single readings can be large or run the other way; also: nearly all actives have a fitted effect of over 50% in size
#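 Fission yeast strain RE007, carrying one chromosomally integrated HIV-1 vpr copy, was seeded at OD 0.01 in PMG+AL medium with 23 nL pinned compound. After 24 h at 30 °C and 99% humidity, viability was read by BacTiter-Glo luminescence.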
# Sm TGR block = qHTS Assay for the Inhibitors of Schistosoma Mansoni Peroxiredoxins. purified TGR, DTNB reduction, TNB absorbance 405 nm. Schistosoma mansoni thioredoxin glutathione reductase (TGR), Q962Y6. 360,000 compounds, 3% hits. Potency, µM (doses to about 114 µM), usual class: inhibitors; also: nearly all actives have a fitted effect of over 60% in size
#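 Kinetic colorimetric format: TGR-catalysed, NADPH-driven DTNB reduction monitored via TNB absorbance. Enzyme dispensed at 20 nM; compound exposure 15 min at room temperature before reaction start.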
# A number is an active result; . = inactive; ? = inconclusive; / = not tested or not shown. Unless noted, calls follow the shape of the dose curve; as a rule, active = well fitted curve in the direction sought with a large enough effect; inconclusive = small, poorly fitted or top-dose-only effect, or another doubt; inactive = no such curve, though single readings can be large; an effect the other way counts as inactive or inconclusive.
SMILES,SARS PLpro yeast,AmpC no deterg,TbPYK inhibitor,AmpC inh detg,RE007 growth inh,Sm TGR block
Cc1ccc(Nc2nc(NCCCN3CCOCC3)nc(N)c2[N+](=O)[O-])cc1C,.,.,.,?,.,.
OCC(O)COc1ccc(Cl)cc1 (stereo not given),/,/,.,/,/,/
O=C1C(Cl)=CC(=Nc2ccc(O)cc2)C=C1Cl,.,28µM,?,?,.,0.89µM
Cc1[nH]c2ccccc2c1C(=O)CN1CC(C)OC(C)C1 (stereo not given),.,.,.,.,.,32µM
Cc1[nH]c(=S)c(C#N)c(-c2ccccc2)c1C(=O)Nc1ccccc1,.,.,?,.,.,.
Cc1nnsc1C(=O)Oc1ccc(Cl)cc1,/,/,.,.,/,.
COc1nc(NC(C)C)nc(N(C#N)CN2C(=O)c3ccccc3S2(=O)=O)n1,.,.,.,.,.,.
COc1ccccc1N1CCN(C(=O)c2cc(-c3ccccc3)on2)CC1,.,.,.,.,.,.
O=C(NC1(C(F)(F)F)NC(=O)N(CC2CCCCC2)C1=O)c1ccco1 (stereo not given),.,.,.,?,.,79µM
CC1=CC(c2ccc(Cl)cc2)n2nc(N3C(=O)CCC3=O)nc2N1 (stereo not given),.,.,.,.,.,.
Cc1ccc(-n2nc(C)c3c(C)c(CCC(=O)NCc4ccc(Cl)cc4)c(C)nc32)cc1,/,/,.,.,/,.
NS(=O)(=O)c1ccc(CNC(=S)Nc2ccc(F)c(Cl)c2)cc1,.,.,.,.,.,?
Cc1ccc(S(=O)(=O)c2c(N)n(Cc3ccco3)c3nc4ccccc4nc23)cc1C,.,.,.,.,.,10µM
Cc1ccc(Sc2c([N+](=O)[O-])c(=O)n(C)c3ccccc23)cc1,.,.,.,.,.,2µM
Cc1ccn2c(NCc3ccc4c(c3)OCO4)c(-c3ccc(O)cc3)nc2c1,7.9µM,.,.,?,.,.
COc1ccc(NC(=O)C2CCN(C3=NS(=O)(=O)C(c4ccc(C)c(C)c4)=C3C)CC2)cc1OC,/,/,.,.,/,.
N=c1sccn1CC(=O)Nc1cccc(S(N)(=O)=O)c1,.,.,.,.,.,.
CCOc1ccc(C(c2c(O)cc(C)n(Cc3ccco3)c2=O)N2CCN(c3ccccc3)CC2)cc1 (stereo not given),/,/,.,.,/,3.55µM
Cc1ccc(-n2nc3c(c2NC(=O)c2ccco2)CS(=O)C3)c(C)c1 (stereo not given),.,.,.,?,.,40µM
COc1cc(NC(=O)Cn2c(=O)n(-c3ccccc3)c(=O)c3c4c(sc32)CCCC4)cc(OC)c1,/,/,.,.,/,.
Cc1ccc(NCCC(=O)c2cccs2)cc1Cl,.,.,.,.,.,4µM
Cc1[nH]c2ccccc2c1C(O)CN1CCC2(CC1)OCCO2 (stereo not given),.,.,.,.,.,16µM
O=C(Nc1nc(-c2ccccn2)cs1)c1ccc(-c2ccccc2F)o1,.,.,.,.,.,25µM
Cc1ccccc1-c1noc(CCC(=O)Nc2cccc(C)c2C)n1,/,/,.,.,/,.
CC(Cl)C(=O)Nc1cc(C(C)(C)C)nn1-c1ccccc1 (stereo not given),.,.,.,.,.,.
SMILES,SARS PLpro yeast,AmpC no deterg,TbPYK inhibitor,AmpC inh detg,RE007 growth inh,Sm TGR block
O=C1NC(=O)N(c2ccccc2)C(=O)/C1=C/c1ccc(Sc2ccccc2)o1,.,.,?,.,.,25µM
O=C(O)Cc1ccc(C(=O)CSc2ccccc2)s1,.,?,.,.,.,20µM
CC(=O)NC(Cc1ccc(N(CCCl)CCCl)cc1)C(=O)NC(CC(C)C)C(=O)O (stereo not given),.,.,.,.,.,28µM
Cc1ccc(NC2=C(Cl)C(=O)c3ccccc3C2=O)cc1,.,.,.,.,.,3.5µM
CCNC(=O)Nc1nc2ccccc2s1,.,.,.,.,.,.
CCOC(=O)C(NC(=O)C(Cc1ccc(N(CCCl)CCCl)cc1)NC(C)=O)C(C)C (stereo not given),.,.,.,.,.,/
Cc1cc(Cl)ccc1Nc1ncnc2onc(C)c12,/,/,.,.,/,.
Oc1ccc(-c2nc3ccccn3c2NCc2ccc3c(c2)OCO3)cc1,.,.,.,.,?,.
COC(=O)c1c(NC(C)=O)sc(C)c1C,.,.,.,.,.,.
O=S(=O)(Nc1nc2n(n1)C(c1ccccc1)C=C(c1ccc(Cl)cc1)N2)c1ccccc1 (stereo not given),/,/,.,.,/,45µM
CN1CCc2nc(SCC(=O)Nc3ccc(OC(F)(F)F)cc3)c(C#N)c(-c3cccs3)c2C1,.,.,.,.,.,35.5µM
CCCCCCNC(=O)N[C@H](C(=O)NCCC[C@H]1CN2C(=NC[C@H]2C)N1CCC(c1ccccc1)c1ccccc1)C(C)O (stereo not given in full),.,.,/,.,/,0.5µM
CCCC(=O)NC(Oc1ccccc1Cl)C(Cl)(Cl)Cl (stereo not given),.,.,.,.,.,13µM
S=c1[nH]nc(-c2ccc(Br)cc2)n1-c1ccc(Br)cc1,.,.,?,?,.,.
COc1cccc(NC(=O)Nc2nnc(CC(=O)Nc3ccccc3)s2)c1,.,11µM,.,.,.,.
BrC(=C\c1ccccc1)/C=N/Nc1nc2ccccc2[nH]1,.,.,.,.,.,20µM
Cn1c(=O)n(C)c2cc(N3CCOCC3)c(NS(=O)(=O)c3ccc(Br)cc3)cc21,/,/,.,.,/,.
C/C(=N\Nc1ccc(Cl)cc1)c1c(O)cc(C)oc1=O,.,.,.,?,.,22µM
Cc1ccc(S(=O)(=O)Nc2nc3n(n2)C(c2ccc(F)cc2)C=C(c2ccccc2)N3)cc1 (stereo not given),/,/,.,.,/,.
COc1ccc(-n2c(SCC(=O)NCc3ccccc3)nc3c([nH]c4ccccc43)c2=O)cc1,/,/,.,.,/,.
Cc1cccc(-c2noc(-c3ccccc3C(=O)NCc3ccco3)n2)c1,.,.,.,.,.,22µM
NS(=O)(=O)c1ccc(NC(=S)Nc2ccc(F)c(F)c2)cc1,.,.,.,.,.,25µM
CCNC(=S)N1CCC(C(=O)c2ccc(Cl)cc2)CC1,.,.,.,?,.,.

# Source: PubChem (National Center for Advancing Translational Sciences (NCATS))
